Unmarked numbers belong to inactive results. Activity calls are given as the source filed them. Calls follow the shape of the dose curve; as a rule, active = well fitted inhibition curve with a large enough effect; inconclusive = small, poorly fitted or top-dose-only effect; inactive = flat fitted curve, though single readings scatter.
Potency is read from the fitted curve at half-maximal effect.

This assay concerns Nanoluciferase (engineered Oplophorus gracilirostris luciferase). The experiment in a line: Primary Nanoluciferase (NLuc) qHTS assay for identification of artifact compounds. (AID 1845222). As to conditions: NLuc-conditioned medium, Nano-Glo luminescence, 5 min; series mostly up to 54.1 µM; activity, negative = inhibition: at the top concentration. An excerpt:
PI: Alexander Tropsha Ph.D.
UNC Eshelman School of Pharmacy
University of North Carolina, Chapel Hill, North Carolina
Hits from high-throughput screening (HTS) of chemical libraries are often false positives due to their interference with the assay detection technology. In response to this problem, we generated the largest publicly available library of chemical liabilities and developed a free webtool to predict HTS artifacts, both of which are described herein. More specifically, we generated, curated, and integrated HTS datasets for thiol reactivity, redox activity, and luciferase (firefly and nano) activity. Using these curated datasets, we developed and validated several Quantitative Structure-Interference Relationship (QSIR) models to predict nuisance behavior. […] These models were employed for virtual profiling of the National Center for Advancing Translational Science's (NCATS) in-house library, and 256 compounds for each assay were selected for the experimental validation of nuisance behavior. The BA for these external predictions ranged from 58 to 78% for compounds within the applicability domains of the models. […] The models developed in this study, along with aggregation models previously developed by our group (SCAM Detective) were implemented in "Liability Predictor," an online tool which may be used as part of chemical library design or for triaging HTS hits. Both the models and the curated datasets are publicly available at https://liability.mml.unc.edu/.
SEQUENCE No. (e.g., 1, 2, 3, etc.); […] (e.g., Cells, Incubation, Reagent, etc.); VALUE; DESCRIPTION.
1; Reagent; 2 uL; Nanoluciferase media.
2; Compounds and control; 16 nL; Kalypsis pin tool (Wako USA) equipped with a 1536-well pin head.
4; Reagent; 2 uL; Luciferase enzyme.
6; Detection; Luminescence, ViewLux microplate reader.
NOTES (numbers refer to Sequence numbers above)
1. Medium was collected from the culture flasks of NLuc-expressing S16 cells (80% confluent) prior to cell plating, filtered through a 0.22um filter, and frozen at -20C prior to use. Media was diluted (1:55) and 2 uL was dispensed into all wells of a 1536-well assay plate (solid-bottom white plate; Greiner Bio One, Monroe, NC).
2. A Wako Pin-tool (Wako Automation, Richmond, VA) was used to transfer 16 nL of compounds (consisting of 7-plates in qHTS format, final concentration range 18.3 nM to 114 uM) or control Cilnidipine (final concentration range 623 nM to 80 uM).
3. 15 min. incubation at room temperature protected from light.
4. 2 uL of NLuc substrate (1:100 in Nano-Glo luciferase buffer; Nano-Glo luminescence assay, Promega, Madison, WI) was dispensed for a final assay volume of 4 uL.
5. Plates were centrifuged (121xg, 15 seconds) and incubated for 5 minutes.
6. Samples were read for luminescence on a ViewLux CCD imager (PerkinElmer). Data were normalized to no-enzyme (0% activity) and no-inhibitor (DMSO; 100%) controls and the resulting percent inhibition data were fitted to a 4-parameter Hill equation using NCATS in-house software.
`Cc1ccc(NC(=O)C2(c3ccc4c(c3)OC(F)(F)O4)CC2)nc1-c1cccc(C(=O)O)c1`: the “activity, negative = inhibition” value is 1.19%.

Regarding `Cc1c(CN2CCN(S(C)(=O)=O)CC2)sc2c(N3CCOCC3)nc(-c3cnc(N)nc3)nc12`, the “activity, negative = inhibition” value was 2.94%. Still for that read-out and setting: as for `COc1ccc(C(=O)CC2(O)C(=O)Nc3c(Cl)ccc(Cl)c32)cc1` (stereo not given), the figure is -0.363%; as for `Cc1cc(Nc2cc(CN3CCOCC3)c3nc(C)c(Cc4ccc(Cl)cc4F)n3n2)n[nH]1`, 0.239%.

Turning to `Nc1nc(NCCNc2ncc(-n3ccnc3)c(-c3ccc(Cl)cc3Cl)n2)ccc1[N+](=O)[O-]`, the Potency was 0.536 µM (active). Regarding `CCc1c2c(nc3ccc(O)cc13)-c1cc3c(c(=O)n1C2)COC(=O)[C@]3(O)CC`, the “activity, negative = inhibition” value was -9.35%. `Cc1ccc(C(=O)Nc2cccc(C(F)(F)F)c2)cc1-c1ccc2nc(NCCN3CCOCC3)ncc2c1`: the “activity, negative = inhibition” value was 1.43%. As for `Cc1cc(N2CCOCC2)cc2[nH]c(-c3c(NC[C@@H](O)c4cccc(Cl)c4)cc[nH]c3=O)nc12`, the “activity, negative = inhibition” value was 4.09%. The same measure, in the same setting: under `CN(C)c1nc(Cc2ccc(NC(=O)c3ccc4ccccc4c3)cc2)nc(Cl)c1CC(=O)O` stands 1.73%. On to `Cc1c(NC(=O)OC[C@@H]2COCCN2)cn2ncnc(Nc3ccc4c(cnn4Cc4cccc(F)c4)c3)c12`, for which the “activity, negative = inhibition” value is 1.03%. On the same count and under the same terms, as for `Cc1ccc(C(=O)Nc2ccc(CN3CCN(C)CC3)c(C(F)(F)F)c2)cc1C#Cc1cnc2cccnn12`, the figure is -2.07%. With `Nc1nc(Nc2ccc(S(N)(=O)=O)cc2)nn1C(=O)c1c(F)cccc1F`, the “activity, negative = inhibition” value was 0.993%. On the same count and under the same terms, as for `Cc1cn(-c2cc(NC(=O)c3ccc(C)c(Nc4nccc(-c5cccnc5)n4)c3)cc(C(F)(F)F)c2)cn1`, the figure is -1.62%; as for `CC1(O)CC(c2nc(-c3ccc4ccc(-c5ccccc5)nc4c3)c3c(N)nccn23)C1` (stereo not given), -2.85%.

Regarding `Clc1cccc(-c2nnnn2Cc2cccnc2)c1Cl`, the “activity, negative = inhibition” value is -8%.

In the case of `Cc1ccc2nc(NC(=O)CSc3nc4c(c(=O)n3-c3ccccc3)SCC4)sc2c1`, the “activity, negative = inhibition” value was 3.79%. For `COc1cc(C(=O)N2CCC(N3CCN(C)CC3)CC2)ccc1Nc1ncc2c(n1)N(C)c1ccccc1C(=O)N2C`, the “activity, negative = inhibition” value is -8.8%. For the compound `COc1cc(-c2nn(C3CCC(N4CCN(C(C)=O)CC4)CC3)c3ncnc(N)c23)ccc1NC(=O)c1cc2ccccc2n1C` (stereo not given), the “activity, negative = inhibition” value is -5.97%.

For the compound `CCc1cc2c(cc1N1CCC(N3CCOCC3)CC1)C(C)(C)c1[nH]c3cc(C#N)ccc3c1C2=O`, the “activity, negative = inhibition” value is 4.05% [at 25.7 µM]. Still for that read-out and setting: as for `C[C@]12CC[C@H](O)CC1=CCC1C2CC[C@]2(C)C(n3cnc4ccccc43)=CCC12` (stereo not given in full), the figure is -4.64%. As for `CN(C1CCc2c(c3ccccc3n2CC(=O)O)C1)S(=O)(=O)c1ccc(F)cc1` (stereo not given), the Potency entry was “inactive”. With `C#Cc1cccc(Nc2ncnc3cc(OC)c(OCCCCCCC(=O)NO)cc23)c1`, the “activity, negative = inhibition” value is 0.592%. On the same count and under the same terms, as for `Nc1cc(C(F)(F)F)c(-c2cc(N3CCOCC3)nc(N3CCOCC3)n2)cn1`, the figure is -5.37%. With `CNC(=O)c1ccccc1Nc1nc(Nc2ccc(N3CCOCC3)cc2OC)ncc1Cl`, the “activity, negative = inhibition” value was 0%.

In the case of `COc1cccc2c(NCc3ccccc3)nc(-n3c(N)nc4ccccc43)nc12`, the “activity, negative = inhibition” value was 4.2%. As to `Cc1cnc(Nc2ccc(F)cc2Cl)nc1-c1c[nH]c(C(=O)N[C@H](CO)c2cccc(Cl)c2)c1`, the “activity, negative = inhibition” value is 4.01%.

With `CS(=O)(=O)c1ccc(-c2cnc(N)c(C(=O)Nc3ccccc3)n2)cc1`, the “activity, negative = inhibition” value was -27.1%. `Nc1nccc(Oc2ccc(NC(=O)c3c[nH]cc(-c4ccc(F)cc4)c3=O)cc2F)c1Cl`: the “activity, negative = inhibition” value was -2.06%. On the same count and under the same terms, as for `COc1ccc(F)c(F)c1C(=O)c1cnc(NC2CCN(S(C)(=O)=O)CC2)nc1N`, the figure is 3.01%; as for `Cc1ccc(C(N)=O)cc1Nc1nccc(-c2cn(C(C)C)c3cnccc23)n1`, -2.85%; as for `CC[C@@]1(O)C(=O)OCc2c1cc1n(c2=O)Cc2cc3cc(O)ccc3nc2-1`, 2.39%. In the case of `CC[C@@H]1C(=O)N(C)c2cnc(Nc3ccc(C(=O)NC4CCC(N5CCN(CC6CC6)CC5)CC4)cc3OC)nc2N1C(C)C` (stereo not given in full), the Potency result was “inactive”. Turning to `COC(=O)Nc1ccc(-c2nc(N3CCOCC3)c3cnn(C4CCN(Cc5cccnc5)CC4)c3n2)cc1`, the “activity, negative = inhibition” value is 1.94%. Turning to `O=C(Nc1ncc(-c2cc(C(F)F)nn2-c2c(Cl)cccc2Cl)s1)C1CC1`, the “activity, negative = inhibition” value was 0%. Take `Cc1cc(Nc2nc(N[C@@H](C)c3ccc(F)cc3)c(C#N)cc2F)n[nH]1`: the “activity, negative = inhibition” value was 2.59%.

With `Cc1ccc(CN2CCNCC2)cc1NC(=O)CNc1ccc(F)c(F)c1`, the “activity, negative = inhibition” value is 2.42%. `CC(C)Nc1cc(C(F)(F)F)cc2nc(NC(=O)c3cccnc3)nn12`: the “activity, negative = inhibition” value was 0%. As to `Nc1ccccc1NC(=O)c1ccc(CNC(=O)OCc2cccnc2)cc1`, the “activity, negative = inhibition” value is -4.77%.

As to `CCN(CC)CCNC(=O)c1ccc2nc(-c3ccccc3)c(-c3ccc(CN4CCC(n5c(=O)[nH]c6ccccc65)CC4)cc3)nc2c1`, the “activity, negative = inhibition” value was 1.13%. Still for that read-out and setting: under `O=C(Nc1cn[nH]c1-c1nc2ccc(CN3CCOCC3)cc2[nH]1)NC1CC1` stands 4.89%.

(Values after PubChem BioAssay (NCATS).)
